Source: PubChem
RAM inhibit: yeast RAM network inhibition | S. cerevisiae dse1pr::URA3 reporter, 5-FOA growth OD615, 2 d; analog-sensitive cbk1-as2 kinase mutant strain | inhibition, % at 50 µM | 1.8% of 190,000 active;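 active = inhibition above a set limit, 3 SD over mean compound inhibition, cut at about 8.4% in these data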;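 note: 0% = DMSO-only wells with no growth and 100% = 10 µM 1-NA-PP1 full growth; inhibition rescues growth on 5-FOA so higher OD means more RAM inhibition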
CHOP inh: blocks CHOP induction under ER stress. CHO-K1 CHOP-promoter luciferase, tunicamycin-induced, 15-18 h. inhibition, % at 10 µM. 3.8% of 220,000 active;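 active = compounds that reduced the stress-induced luciferase reporter signal by more than about 70% of percent inhibition, limit read from the data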;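 note: 0% = tunicamycin plus vehicle and 100% = wells without tunicamycin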
WT yeast gro inh: growth inhibition of WT yeast, mitochondrial fusion screen | mitochondrial fusion phenotypic screen, WT strain | inhibition, % at 10 µM | 2.1% of 190,000 active | AID 1362; in the data active = inhibition above about 58%; tested in S. cerevisiae
L major viab: inhibitors of Leishmania major promastigote growth | AID 1063 | inhibition, % at 10 µM | Leishmania major promastigotes, resazurin fluorescence viability | 9% of 200,000 active; in the data active = inhibition above about 50%;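 note: promastigotes grown with compound for 44 hours at 28 °C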
CHOP confirm: confirmation of CHOP induction inhibitors; CHO-CHOP promoter luciferase reporter, tunicamycin-induced, luminescence; 45% of 2,100 active; inhibition, % at 10 µM; shares compounds with CHOP inh;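 active = mean of three repeat readings of reporter signal inhibition above a set limit, cut at about 70% in these data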;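 note: 0% = tunicamycin plus vehicle and 100% = wells lacking tunicamycin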
* hit, by the source's call; x = not tested or not shown; ! = a repeat was not active. An excerpt weighted towards active compounds, which were near 13% of everything screened.

SMILES	RAM inhibit	CHOP inh	WT yeast gro inh	L major viab	CHOP confirm
Cc1ccc(OCC(=O)NCCO)c(Br)c1	-1	12	-4	-3	x
CCOC(=O)C1=C(C)NC(=S)N(C(C)=O)C1c1ccc(Cl)cc1 (stereo unspecified)	2	69	-7	0	x
CCCOC(=O)CSc1nnc(-c2ccc(Cl)cc2Cl)o1	3	98*	12	1	30
O=S1(=O)C=C(Sc2nc3cc(Cl)ccc3o2)c2ccccc21	6	x	-1	80*	138*
COc1ccc(/C=C(/NC(=O)c2ccccc2)c2nc3ccccc3[nH]2)cc1OC	-1	-7	-2	1	x
Cc1ccc(SCC(=O)N2CCOCC2)cc1	0	19	-3	-6	x
CCCCc1nc2sc3c(=O)n(N)cnc3c2c2c1CCCC2	3	21	-9	-4	x
COc1cc(/C=C(\C#N)c2nc3ccccc3[nH]2)cc(Br)c1OCc1ccc(F)cc1	6	104*	1	18	84*
Cc1sc(NC(=O)c2cccc([N+](=O)[O-])c2)c(C(N)=O)c1-c1ccc(C(C)(C)C)cc1	3	107*	-1	-3	139*
Cn1c(Cc2ccccc2)[n+](C)c2ccccc21	0	5	2	2	x
S=C(Nc1ccccc1)Nc1cc(Cl)ccc1Oc1ccccc1	3	102*	3	15	29
CCOC(=O)c1ccc(NC(=O)Nc2cc(C)cc(C)n2)cc1	5	33	7	-3	x
Cc1ccccc1Oc1cc(-n2ncc(Cl)c(Cl)c2=O)ncn1	1	108*	70	100*	119*
Cc1nc([N+](=O)[O-])c(Br)n1CC(=O)c1ccc2ccccc2c1	0	103*	40	100*	-130
Cc1nc(-c2ccc(NC(=O)CC(C)C)cc2)cs1	4	-17	-5	1	x
O=C(CCC(=O)N(CC(=O)NC1CCCCC1)Cc1cccs1)Nc1ccccn1	0	4	-13	1	x
O=C(CNC(=O)c1ccc(Cl)cc1)N/N=C/C=C/c1ccccc1	4	99*	11	2	20
CCOC(=O)c1ccc[n+](CC(=O)c2ccc(OC)cc2)c1	1	27	-11	-6	x
Cc1cc(NC(=O)COC(=O)C2CCC(=O)N2)c([N+](=O)[O-])cc1C (stereo unspecified)	0	3	-5	-6	x
C=C1C(=O)O[C@@H]2C[C@@H](C)[C@@H]3C=CC(=O)[C@@]3(C)[C@@H](OC(C)=O)[C@H]12	x	107*	x	x	120*
C/C(CCc1ccc2c(c1)OCO2)=N\N=C(/N)SC1CC(=O)N(c2ccc(Cl)cc2)C1=O (stereo unspecified)	4	97*	65*	3	2
CCOc1ccc(-c2nc(CSCC(=O)NCc3ccco3)c(C)o2)cc1	6	106*	6	-1	118*
CNS(=O)(=O)c1ccc(NC(=O)c2ccccn2)cc1	1	6	-5	47	x
CCN(CC)CCOC(=O)c1ccc(N/C=C(/C#N)c2nc(-c3cccc(OC)c3)cs2)cc1	x	105*	x	x	80*
CCc1nc2ccccc2c(C(=O)OCC(=O)NC(=O)c2cccn2C)c1C	x	-9	x	x	x
SMILES	RAM inhibit	CHOP inh	WT yeast gro inh	L major viab	CHOP confirm
COc1ccc2[nH]c(C(O)(Cc3cccnc3)Cc3cccnc3)cc2c1	2	-15	1	26	x
Cc1ccc(NC(=O)Cn2nnc(C(=O)Nc3ccc(C)c(C)c3)c2N)cc1	4	97*	15	23	45
CC(Oc1ccccc1)C(=O)N=Nc1c(O)[nH]c2ccc(Br)cc12 (stereo unspecified)	-1	101*	2	-4	-4
Cn1ncc(S(=O)(=O)Cc2ccccc2)c(Cl)c1=O	x	102*	x	x	-3
CCC(C)/C(C)=N/NC(=O)c1cn(-c2ccccc2)nc1-c1ccccc1 (stereo unspecified)	5	17	8	11	x
CC(=O)c1cc(-c2ccccc2)n(CC(=O)N2CCCCC2)c1C	0	20	-8	-9	x
CNc1nc(SCc2ccccc2)nc(N2CCOCC2)n1	1	40	33	41	x
CCOC(=O)c1cc(CC)sc1NC(=O)C1CC1	-2	2	3	2	x
CC(C)(C)c1cnnn1-c1ccc(C(=O)CCl)cc1	2	111*	-2	69*	-67
O=C(NC(=S)Nc1ccc(N2CCOCC2)c(Cl)c1)c1cccs1	1	6	31	-6	x
c1ccc(-c2ccc(-n3ccnc3)cc2)cc1	3	5	-28	5	x
CCc1cccc(C)c1NC(=O)CSc1nc(-c2ccccc2F)nc2nc[nH]c12	4	108*	-4	62*	56
O=c1[nH]c2cc(NCCO)c([N+](=O)[O-])cc2[nH]1	1	-5	-14	1	x
CNC(=S)N1N=C(c2ccc(C)cc2)CC1c1ccc(OC)c(OC)c1 (stereo unspecified)	3	9	23	14	x
Cc1ccc(-c2csc3nc4c5ccccc5c(NCCCN(C)C)nn4c(=O)c23)cc1	-1	102*	33	101*	-305
Cc1cc(NNC(=O)c2cccc(C(F)(F)F)c2)nc2c1c(C)nn2C	x	48	x	x	x
CC(C)(C)c1ccc(C(O)CCCN2CCC(C(O)(c3ccccc3)c3ccccc3)CC2)cc1 (stereo unspecified)	0	22	92*	100*	134*
CC(=O)c1ccc(N2CCN(C(C)C(=O)NC3CCCc4ccccc43)CC2)cc1 (stereo unspecified)	2	17	7	4	x
CCNC(=S)N(CCc1c(C)[nH]c2ccc(C)cc12)Cc1cc(OC)c(OC)c(OC)c1	4	18	-10	12	x
O=C1COc2ccc(C(=O)CCl)cc2N1	x	101*	x	x	18
COc1ccc(C(=O)/C=C/C(=O)N(CC(=O)NC2CCCCC2)Cc2ccc(F)cc2)c(O)c1	1	108*	54	24	140*
O=C(NN1C(=O)c2ccc3c4c(ccc(c24)C1=O)CC3)c1ccc(Br)cc1	3	-14	32	-6	x
CCCCCc1ccc(OCCOCCn2c[n+](C)c3ccccc32)c(CCCCC)c1	-2	108*	96*	101*	122*
COc1ccc(-c2nn(-c3ccccc3)cc2/C=N/NC(=O)c2ccc(Br)o2)cc1	4	107*	3	16	127*
C/C=C/Cn1c(SCCCc2ccccc2)nc2c1c(=O)[nH]c(=O)n2C	8	103*	18	9	103*
Cc1cc(C)nc(NS(=O)(=O)c2ccc(NC(=O)c3cc(-c4ccccc4)nc4ccccc34)cc2)n1	7	102*	-4	67*	25
COc1ccc(C(C[N+](=O)[O-])C2(c3ccc(OC)c(OC)c3)C(=O)c3ccccc3C2=O)cc1 (stereo unspecified)	7	104*	23	100*	-165
O=C(Nc1ccc(CN2CCS(=O)(=O)CC2)cc1)c1ccc(Cl)cc1	x	-4	x	x	x
